Out of some 59,000 compounds screened, about 6,500 (11%) were called active. Inconclusive results (about 15%) are left out. Cut-off read from the data, not from the text of the source: active = max dye-equivalent concentration above about 10 nM; inconclusive = mostly about 1.1 nM to 9.6 nM; inactive = weaker than that. The entries come from a sample that favours actives as a whole. More than one record can exist for a structure, and the calls need not agree.
Assay: qHTS Assay for Spectroscopic Profiling in A350 Spectral Region
Conditions: Compound autofluorescence, 340/450 nm, Alexa 350 dye-equivalents; active compounds read high

Row | Structure (SMILES) | max dye-equivalent concentration | outcome
1 | CS(=O)(=O)N1CCC2(CC1)CN(Cc1cc(C(F)(F)F)cc(C(F)(F)F)c1)C2 | inactive | 
2 | CNC(=O)c1ccc2nc(NC(C)=O)sc2c1 | inactive | 
3 | O=C(O)Cc1ccc(-c2ccccc2)cc1 | 47 nM (active) | inactive
4 | COc1ccc(-n2c(SCC(=O)OC(C)C)nnc2-c2ccccn2)cc1 | inactive | 
5 | O=C(OCCN1CCOCC1)C1(c2ccccc2)CCCCC1 | inactive | 
6 | NC(=O)CSc1oc(-c2cccs2)nc1S(=O)(=O)c1ccccc1 | inactive | 
7 | CC(C)C[C@H](NC(=O)[C@@H]1O[C@H]1C(=O)O)C(=O)NCCCCN=C(N)N | inactive | 
8 | Cc1cc(N2CCN(Cc3ccc4c(c3)OCO4)CC2)n2ncnc2n1 | inactive | 
9 | CCOc1ccccc1NC(=O)CCc1ccc(C)o1 | inactive | 
10 | COc1ccc(OC)c(N=Cc2c(O)[nH]c3ccccc23)c1 | 64 nM (active) | 
11 | NS(=O)(=O)c1cc(C(=O)O)c(Cl)c([N+](=O)[O-])c1Cl | inactive | 
12 | O=C(c1ccccc1)N1CCN(C(=O)N2CCCCC2)CC1 | inactive | 
13 | O=c1c(-c2cccs2)nc2cnc(Oc3ccccc3)nc2n1-c1ccccc1 | 21 nM (active) | 
14 | Cn1c(-c2ccc(F)cc2)cnc1SCC(=O)NCc1ccco1 | inactive | 
15 | CCCS(=O)(=O)N1CCN(C(=O)c2cccs2)CC1 | inactive | 
16 | COc1ccc(-c2cc3ccc(OCc4nn[nH]n4)cc3oc2=O)cc1 | 11000 nM (active) | 
17 | O=C(COc1cccc(-n2cnnn2)c1)NCCC1=CCCCC1 | inactive | 
18 | CCCCCn1c(SCCC(C)C)nc2c1c(=O)[nH]c(=O)n2C | inactive | 
19 | Cc1ccc(-n2nc(-c3ccco3)cc2C(=O)NCc2cccnc2)cc1 | inactive | 
20 | CCC(=O)Nc1cccc(NC(=O)CSc2nnnn2C2CCCC2)c1 | inactive | 
21 | Cc1ccc(-c2nnn(CC(=O)N(CCO)C(C(=O)NC(C)(C)C)c3ccncc3)n2)cc1 (stereo not given) | inactive | 
22 | Cc1ccccc1NC(=O)Cc1nnc(SCC(=O)N2CCN(c3ccccc3)CC2)n1C | inactive | 
23 | CCc1nnc(NC(=O)CSc2nnc(COc3ccc(C#N)cc3)n2-c2ccccc2)s1 | inactive | 
24 | COc1ccc(CNc2ncnc3ccc(-c4cccnc4)cc23)c(OC)c1 | inactive | 
25 | CN(C)C(=O)c1ccc(-c2cncnc2Nc2ccccc2)cc1 | inactive | 
26 | O=C(c1ccc([N+](=O)[O-])cc1)[C@@H](Br)[C@@H](Br)c1ccnc2ccccc12 | inactive | 
27 | CCOC(=O)c1cccc(NC(=O)CCc2c(C)nc3ncnn3c2C)c1 | inactive | 
28 | CCC(c1nnnn1C1CCCC1)N(Cc1cccs1)Cc1cc2cccc(C)c2[nH]c1=O (stereo not given) | inactive | 
29 | O=C(CC1Nc2ccccc2NC1=O)Nc1ccccc1 (stereo not given) | 100 nM (active) | 

Reference: PubChem BioAssay AID590 (National Center for Advancing Translational Sciences (NCATS), 2007)
